From PubChem
Nrf2 activator: activators of Nrf2 (ARE) signaling | AREc32 ARE-luciferase reporter (MCF7-derived line), luminescence, 24 h | actives 0.31% (n = 410,000) | AID 624171 | Potency, µM (highest dose often 46.1 µM), for the others: at the highest dose activation, hits mostly activators; further: potency means the concentration at half of the fitted maximal effect; % of control where 0% means no effect; nearly all actives have a fitted effect of over 65% in size
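Luciferase luminescence (Steady-Glo, 30 min at room temperature) served as the read-out of ARE activation in AREc32 cells treated with compounds for 24 hr at 37 deg C.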
a7 integrin act: integrin-mediated muscular dystrophy alleviation activation. alpha7betagal myoblasts, beta-gal FDG fluorescence, 48 h. actives 0.064% (n = 350,000). Potency, µM (series often up to 38.3 µM), for the others: top-dose activation, usual class: activators. AID 624291;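 further: potency means the concentration at half of the fitted maximal effect; 100% = response of the positive control SU9516; nearly all actives have a fitted effect of over 60% in size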
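Alpha7betagal+/- myoblasts (passage 13) were plated 16-24 hr, then exposed to compounds (1:260 dilution of DMSO stock) for 48 hours at 37C. After MPER lysis, β-galactosidase reporter activity was read as FDG fluorescence (ex 480/em 540) after 30 minutes.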
IL-2 act: IL-2 activation | IL-2 activation reporter assay, cell-based qHTS; stimulated with anti-CD3/CD4/CD28 beads; in transgenic mouse T cells | activation, % (series mostly up to about 46 µM) | actives 0.065% (n = 360,000) | AID 652025; in the data active means activation above about 50%; inconclusive means mostly about 30% to 49%; further: 0% is about no effect
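First, unstimulated transgenic mouse T cells were exposed to compound for 60 min. Next, anti-CD3/anti-CD4-coated beads with anti-CD28 were added. Finally, after 18 h at 37 degrees C, EGFP and DsRed were imaged.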
Chronic BCR inh: chronic active BCR signaling inhibition; ABC-DLBCL IkBa-CBG/CBR reporter, luminescence ratio, 4 h; Potency, µM (doses to about 46.1 µM), for inactives: at the top dose activity change, negative = inhibition, actives largely listed as inhibitors; actives 0.05% (n = 340,000); active means well fitted inhibition curve with a large enough effect in the signal ratio, with a control signal flat, not every such curve was filed as active; inconclusive means small, poorly fitted or top-dose-only effect, or effect the other way, or a change in a side signal; the % refers to the signal ratio;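 further: potency means the concentration at half of the fitted maximal effect; plate controls were basal doxycycline-induced cells for no effect and cells given 10 µM MG132 for full effect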
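TMD8 ABC-DLBCL cells carrying doxycycline-inducible green luciferase fused to IkappaBalpha plus unfused red luciferase were exposed to compounds (up to 46 uM) for 4 hrs at 37C. Activity came from the overlap-corrected green/red luminescence ratio.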
BRCA1 expr act: activators of BRCA1 expression; Potency, µM (series often up to 46.1 µM), for inactives: at the top dose activation, actives largely listed as activators; actives 1.1% (n = 380,000); MCF7-BRCA1-FFLuc reporter, luminescence, 48 h; response scale: scaled: vehicle 0%, 10 µM genistein 100%; further: potency means the concentration at half of the fitted maximal effect; nearly all actives have a fitted effect of over 80% in size
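MCF7-BRCA1-FFLuc, 2000 cells/well; 2 h attach, 37 °C/5% CO2; compound 48 h; luciferase substrate 15 min; luminescence end-point. Norm. to genistein 10 microM max activation and DMSO; concentration-response curves fitted.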
N370S GC mod: N370S glucocerebrosidase modulation, Gaucher chaperone candidate; Potency, µM (titrated, usually from 59.4 µM), without a hit: top-dose activity change, negative = inhibition, actives largely listed as inhibitors; N370S GC spleen homogenate, 4MU-glucoside fluorescence; AID 2101; P04062; actives 0.092% (n = 330,000);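 further: potency means the concentration at half of the fitted maximal effect; 0% = full enzyme activity and -100% = no enzyme basal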
* hit, by the source's call; u = inconclusive; x = no result shown; ! = not confirmed by another sample; [ ] = dose if it differs, or a comment. An excerpt weighted towards active compounds, which were near 1.4% of everything screened. Unless noted, the call rests on the fitted dose curve; in most records, active means well fitted curve in the direction sought with a large enough effect; inconclusive means small, poorly fitted or top-dose-only effect, or another doubt; inactive means no such curve, though single readings can be large; an effect the other way counts as inactive or inconclusive.

SMILES | Nrf2 activator | a7 integrin act | IL-2 act | Chronic BCR inh | BRCA1 expr act | N370S GC mod
CCSC1=NC2(CCN(C(=O)NC3CCCCC3)CC2)N=C1c1ccc(Cl)cc1 | 3% | x | x | x | x | x
NC(=O)c1c(NC(=O)c2cnccn2)sc2c1CCCC2 | 1% | 5% | 1 | 4% | 7.9µM* | -1%
COc1cccc(C(O)c2nc(-c3cccc(C#N)c3)cs2)c1 (centres undefined) | 1% | x | 1 | x | -3% | x
O=C(CSc1ncnc2ccccc12)NCC(=O)c1ccccc1 | 13% | -14% | -1 | -21% | 4% | 0%
c1ccc(-c2ccc(OCCN3CCCC3)cc2)cc1 | x | x | x | x | x | -1%
Cc1cnc(-c2nnc(N(C)C(=O)C3CCOC3)s2)cn1 (centres undefined) | -1% | -24% | 0 | -6% | 7.9µM* | -11%
Cc1cc[n+](CC#N)cc1 | x | x | x | x | 1% | x
Cc1ccc(C)c(N2CCN(c3cnn(-c4nc5ccccc5s4)c(=O)c3Cl)CC2)c1 | 11% | 12% | 0 | -19% | u | 1%
COc1ccc2nc3ccccc3nc2c1 | 5% | -15% | 0 | u | 13µM* | -7%
Cc1snc2sc(C(=O)c3ccc(F)cc3)c(N)c12 | 13% | -5% | 6 | -1% | 10µM* | 19%
COc1ccc(CCn2c(=S)[nH]c(=O)c3[nH]cnc32)cc1OC | x | x | x | x | 11% | x
COC(=O)C(Cc1c[nH]c2ccccc12)NC(=O)c1ccc2nc[nH]c2c1 (centres undefined) | 0% | 17% | 5 | 3% | 10µM* | 0%
CN1CCN(S(=O)(=O)c2cccc(C(=O)Nc3sc4c(c3-c3nc5ccccc5[nH]3)CCCC4)c2)CC1 | 16% | -18% | -2 | u | -63% | 11µM*
CCOC(=O)c1cn2nc(SCc3ccccc3)nc2nc1C | 4% | 1% | 3 | 5% | 11µM* | -8%
O=C(Nc1ncc(Cc2cccc(Cl)c2Cl)s1)C1CCCO1 (centres undefined) | 9% | -27% | -3 | 2% | u | 8%
Cc1c(/C=N/NC(N)=O)c2ccccn2c1C(=O)c1ccc(F)cc1 | 9% | 13% | u | -1% | -34% | -11%
C#CCOCCOCCOCCNc1nc(N2CCN(C(=O)CCCCCCCCCCNC(=O)[C@H](CCCCN)n3cc(CCO)nn3)CC2)nc(N2CCN(C(=O)CCCCCCCCCCNC(=O)[C@H](CCCCN)n3cc(C[C@@H](C)CC)nn3)CC2)n1 | -3% | -17% | 0 | u | 0% | 14µM*
O=C(Cc1ccc(Cl)cc1)N1CCc2ccccc2C1 | 5% | 41% | 1 | x | 10µM* | x
Cc1occc1C(=O)N/N=C/C(Br)=C\c1ccccc1 | 14µM* | -55% | 0 | u | u | -11%
CCOc1cccc(C(=O)NC(=S)Nc2cccnc2)c1 | 4% | -21% | 0 | -12% | 17% | -1%
Cn1ccsc1=NC(=O)c1ccc(S(=O)(=O)C(F)F)cc1 | 3% | 8% | 0 | -6% | 13µM* | -4%
COc1cccc(C(=O)O/N=C(\N)c2ccncc2)c1 | 17% | -10% | -2 | u | 10µM* | -3%
CCOc1ccc(NC(=O)CSc2nnc3c(n2)[nH]c2ccc(S(=O)(=O)N4CCCCC4)cc23)cc1 | x | x | x | x | -25% | x
O=C(CSc1nccn1-c1ccc(Cl)cc1)Nc1nc2ccccc2s1 | 1% | x | x | x | x | x
O=c1c(=Nc2ccccc2O)c(=O)c2ccccc12 | u | -27% | 1 | u | 11µM* | -2%
SMILES | Nrf2 activator | a7 integrin act | IL-2 act | Chronic BCR inh | BRCA1 expr act | N370S GC mod
O=C(CNc1cccc(F)c1)N1CCc2ccccc2C1 | 4% | 11% | 1 | u | 7.9µM* | -14%
COc1cc2c(cc1OC)C(CC#N)=NC(C)(C)C2 | 0% | 16% | 0 | 16µM* | -23% | 2%
COc1ccccc1NC(CC(=O)c1ccccc1)C(=O)OCC(=O)c1ccc(C)cc1 (centres undefined) | 12% | -18% | -1 | u | -23% | 7%
Cc1nn(C)cc1C(=O)NNC(=S)Nc1ccccc1 | 0% | 5% | -1 | u | 16% | -22%
C=CCn1cccc(C(=O)Nc2ccc(C)c(Cl)c2)c1=O | 7% | 0% | 0 | 1% | 4.5µM* | 0%
O=C(N=Nc1c(O)[nH]c2ccc(Br)cc12)c1ccccc1-n1cccc1 | 7% | -17% | 0 | u | -89% | 15%
Fc1ccc(-c2nnc(-c3ccc(F)cc3)o2)cc1 | 8% | 10% | 1 | u | 2.5µM* | -12%
CCOc1cc(/C=C2\NC(=S)N(c3c(C)n(C)n(-c4ccccc4)c3=O)C2=O)ccc1O | 0% | 4% | 0 | 1% | -3% | -11%
CCC(Sc1ncccc1C(=O)Oc1ccccc1Cl)C(=O)Nc1ccccc1OC (centres undefined) | 0% | x | x | 15% | x | x
C/C(=N\NC(=O)c1ccccc1)c1ccc(N2CCCCC2)cc1 | 0% | -11% | -2 | u | 11µM* | 5%
c1coc(-c2nc3ccccc3s2)c1 | 11µM* | 0% | 0 | x | 95% | x
CC(=O)c1ccc(NC(=S)NCCc2cccc(Cl)c2)cc1 | 0% | -13% | 0 | -1% | 3.2µM* | 3%
CCOc1cccc(/C=C2\NC(=S)N(c3ccccc3)C2=O)c1O | 11µM* | 11% | 1 | u | -40% | u
Cc1ccc(C)c(CNC(=O)c2cnc3sc(N4CCCC4)nn3c2=O)c1 | -1% | x | x | x | x | x
Cc1ccc(OCCSc2nc3ccccc3n2CCC(=O)O)cc1 | 0% | u | 1 | u | 32% | -13%
CCn1nc(C(=O)Nc2ccccc2C)c(Cl)c1Cl | 4% | -4% | -1 | 0% | -28% | 4%
COc1ccccc1CNC(=O)Nc1nnc([C@H]2C[C@H](O)[C@@H](CO)O2)s1 | 0% | x | 0 | x | 2% | x
Cc1nn2c3c(cnc2c1-c1ccccc1)C(=O)CCC3 | 1% | 8% | -3 | -3% | 13µM* | -7%
N/C(=N\OC(=O)CSc1ccccc1)c1ccccn1 | -1% | u | -1 | u | 6.3µM* | -4%
COc1cc2c3nnc(-c4ccccc4)c-3cn(Cc3ccccc3F)c2cc1OC | u | -31% | 176* | u | 1% | 16%
NC(=S)N/N=C1\CC(c2ccc3c(c2)OCCO3)Oc2ccc(F)cc21 (centres undefined) | 0% | -18% | 1 | u | -27% | -4%
CC(C)Cn1c(SC(C)C(=O)NC2CC2)nnc1-c1ccccc1F (centres undefined) | 0% | -3% | 0 | u | -2% | x
c1ccc(-n2nnc(-c3cccnc3)n2)cc1 | 26% | 4% | -1 | u | 7.9µM* | 10%
O=C(NC(=S)Nc1ccccn1)c1ccco1 | u | 7% | -1 | u | 78% | 7%
